From PubChem BioAssay
An excerpt weighted towards active compounds, which were near 7.3% of everything screened.
Vaccinia mCherry: inhibitors of vaccinia virus infection (mCherry reporter signal). Potency, µM (series often up to 36.5 µM), for inactives: at the top dose activity change, negative = inhibition, hits mostly inhibitors. Vaccinia virus mCherry reporter infection, fluorescence. 0.63% of 310,000 active. AID 720579; calls by dose curve; tested in A549 cells; note: potency is the fitted concentration of half-maximal effect; nearly all actives have a fitted effect of over 35% in size
Vaccinia Venus: vaccinia inhibition (Venus reporter) | 0.46% of 330,000 active | Potency, µM (titrated, usually from 36.5 µM), for the others: top-dose activity change, negative = inhibition, most hits filed as inhibitors | Vaccinia virus Venus reporter expression, fluorescence; calls by dose curve; tested in A549 cells; note: potency is the fitted concentration of half-maximal effect; nearly all actives have a fitted effect of over 30% in size
FMDV inh: blocks foot and mouth disease virus | Potency, µM (doses to about 57.9 µM), without a hit: at the top dose activity change, negative = inhibition, actives largely listed as inhibitors | FMDV antiviral cell-based qHTS | 1.2% of 410,000 active; calls by dose curve; tested in HEK293T cells; note: read-out not given here; potency is the fitted concentration of half-maximal effect; nearly all actives have a fitted effect of over 45% in size
HCMV antiviral: inhibitors of human cytomegalovirus; activity change, negative = inhibition, % at 57.5 µM; AID 1259415; HFF cells, HCMV-luciferase reporter, 72 h; stronger effect = lower value; 4.5% of 410,000 active; in the data active = activity change below about -60%; inconclusive = no clear call, values can overlap the other calls; inactive = above about -39%
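Two compound doses tested in HFFs infected with HCMV-luciferase, MOI 1 PFU/cell, 72 h at 37C. Lysate luminescence read with OneGlo; data normalized against buffer-only and 10uM Salinomycin inhibitor controls.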
HCV inh: blocks hepatitis C virus; Huh7.5.1 HCVcc-Cre infection, luciferase reporter, 44 h; Potency, µM (series often up to 41.8 µM), inactives show at the highest dose activity change, negative = inhibition, actives largely listed as inhibitors; 3.4% of 340,000 active; active = well fitted inhibition curve with a large enough effect; inconclusive = small, poorly fitted or top-dose-only effect, or another doubt; inactive = no such curve, though single readings can be large or run the other way; note: potency is the fitted concentration of half-maximal effect
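Luciferase read-out (15 sec integration) after a 15 min room-temperature substrate step quantifies HCVcc-Cre infection. Cells, 1,000 per well, had compound added 4 h post-plating, then virus at ~0.5 moi, and were cultured 44 h.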
Starred values were filed as active, the others as inactive; i = inactive; ? = inconclusive; nt = no result given. % is set by controls: 0 for no effect and ±100 for the full control effect.

SMILES	Vaccinia mCherry	Vaccinia Venus	FMDV inh	HCMV antiviral	HCV inh
CN(C(=O)c1ccc2c(c1)N(Cc1cccc(Cl)c1)C(=O)c1ccccc1S2(=O)=O)C1CCCCC1	-3%	-2%	-4%	-79*	nt
Cc1ccc(-c2ccc(=O)n(CC(=O)NC(C)c3ccccc3)n2)cc1 (stereo unspecified)	-3%	14%	-20%	-9	nt
C[n+]1ccn(CC(=O)c2cccs2)c1	-3%	-15%	-17%	12	14%
O=c1[nH]c2ccccc2n1C1CCN(C(c2cc3ccccc3o2)c2nnnn2-c2ccc3c(c2)OCCO3)CC1 (stereo unspecified)	?	?	35µM*	-99*	nt
Cc1noc(C)c1-c1cncnc1-n1ccnc1	nt	nt	-10%	nt	nt
CCc1ccc(NC(=O)CC2C(=O)N(c3cccc(C)c3)C(=O)N2Cc2cccc(OC)c2)cc1 (stereo unspecified)	-25%	-20%	-19%	-24	nt
CCOc1ccccc1OCCCC(=O)Nc1sccc1C(N)=O	-29%	-24%	-5%	-61*	?
COCCCNC1=C(Cl)C(=O)c2ccccc2C1=O	?	-20%	4%	-22	-15%
C[C@H](CO)N1C[C@H](C)[C@@H](CN(C)C(=O)Nc2ccc3c(c2)OCO3)OCc2cn(nn2)CCCC1=O	nt	nt	nt	7	nt
N/C(=C\c1ccccc1)c1ccncc1	48%	15%	nt	nt	nt
CC1CCN(C(=O)c2ncn3c2C(=O)NC[C@@H]3C)CC1	nt	nt	nt	-14	nt
COc1ccc2c(c1)c(N1CCCC1=O)c(C(=O)Nc1cc(C)c(Cl)cc1OC)n2C	-16%	-6%	-24%	1	nt
CC(c1nnc(Sc2nnnn2-c2ccccc2)n1-c1ccc(F)cc1)N(C)C (stereo unspecified)	13µM*	?	-28%	?	-3%
CCOC(=O)C1(CCc2ccccc2)CCN(Cc2cccc3cnccc23)CC1	-18%	-9%	?	?	10µM*
Cc1ccc(NC(=S)N=Nc2c(O)n(C)c3ccc(S(=O)(=O)N4CCOCC4)cc23)cc1C	i	-18%	-22%	?	8%
Cc1ccc(C(=O)Nc2ccc(S(=O)(=O)N3CCOCC3)cc2)cc1	-22%	-22%	-15%	-14	-5%
COC(=O)c1ccc(C)c(NS(=O)(=O)c2ccc(C)c([N+](=O)[O-])c2)c1	-39%	-26%	31%	8	-2%
CCN1CCN(c2ccc(NC(=O)c3cccc(S(=O)(=O)N4CCCC4)c3)cc2)CC1	0%	-8%	-10%	0	-21%
CCN1CCOC(=O)C1CC(=O)Nc1cc(C)cc(C)c1 (stereo unspecified)	4%	-6%	7%	14	nt
Cc1ccc(F)cc1NC(=O)c1ccc(Cn2nc(N3CCN(c4ccccc4)CC3)ccc2=O)o1	?	?	35µM*	-73*	nt
COc1ccc(NC(=O)CCc2nnc3n(C)c(=O)c4sccc4n23)cc1	-5%	-2%	-18%	-6	nt
C/C(=N\NC(=S)NCc1ccccc1)c1ccc(C)o1	?	-25%	26%	-107*	?
COc1ccc(-c2nn[nH]n2)cc1OC	2%	27%	-15%	-22	13%
Cc1ccc2nc(Nc3ccc(Br)cc3)nc(-c3ccccc3)c2c1	-14%	-7%	6%	?	nt
COc1ccc(C2NC(=O)N(C)C3=C2C(=O)N(c2cccc(C(=O)O)c2)C3)cc1 (stereo unspecified)	6%	-9%	-6%	11	nt
SMILES	Vaccinia mCherry	Vaccinia Venus	FMDV inh	HCMV antiviral	HCV inh
CCOc1ccc(CCNC(=O)NCc2noc3ccc(C)cc23)cc1	-10%	-17%	5%	-5	nt
Cc1ccc(-n2c3c(cc(-c4nc(-c5ccc(Cl)cc5)cs4)c2=O)C(=O)CC(C)(C)C3)cc1	-3%	-3%	-6%	5	nt
Cc1ccc(NC(=O)N2CCN(c3nnc(C)c4c(C)n(-c5ccc(Cl)cc5)nc34)CC2)c(C)c1	-23%	-16%	-4%	-14	nt
Cc1ccc(-c2csc(NC(=O)CSC3=NCCS3)n2)cc1	nt	nt	-25%	8	18%
Cc1cc[n+](C(C)C(=O)c2ccc(-c3ccccc3)cc2)cc1 (stereo unspecified)	-30%	-17%	?	-102*	?
CC12CCC(=O)N1C(C(=O)NNC(=O)c1ccccc1Cl)CS2 (stereo unspecified)	nt	nt	-10%	-90*	3%
O=C(NN=Cc1c(O)ccc2ccccc12)c1ccc2c(c1)OCO2	nt	nt	20%	-102*	5µM*
c1cnc2[nH]ccc2c1	i	-14%	nt	nt	nt
Cc1cccc(OCC(=O)Nc2ccc3c(c2)nc(CN2CCCCC2)n3C)c1	-9%	-31%	13µM*	?	?
Clc1ccc(Nc2nc(-c3ccccc3)c3cc(Cl)ccc3n2)cc1	0%	-16%	-19%	-61*	nt
COc1ccc(C(=O)Oc2ccc(C(c3c(C)[nH][nH]c3=O)c3c(C)[nH][nH]c3=O)cc2)cc1	-2%	4%	10%	6	nt
COc1ccc(-c2csc3ncnc(Sc4nnnn4C)c23)cc1	nt	nt	?	-92*	nt
COc1ccc(-c2sc3cc(OC)c(OC)cc3c2-c2ccc(O)cc2)cc1	?	?	-35%	4	28µM*
COc1ccc(-[n+]2c(C)cc(/C=C3\Sc4ccccc4N3C)cc2C)cc1	nt	nt	?	-99*	1.1µM*
COc1ccc(O)c(/C=N/NC(=O)c2ccc(N3CCCC3=O)cc2)c1	2.8µM*	?	-19%	?	11µM*
CN(Cc1ccc(Cl)c(Cl)c1)C(=O)C1CSC2(C)CCC(=O)N12 (stereo unspecified)	nt	nt	-17%	-82*	0%
COc1ccc(/C=N/NC(=O)CCSc2nc3ccccc3s2)cc1	nt	nt	-29%	-38	3.5µM*
COc1ccc(Cl)c(-c2cc(C(=O)Nc3ccc(C)c(NS(C)(=O)=O)c3)[nH]n2)c1	-17%	?	?	-40	nt
Cc1cc(C)c(O)c(-c2cc(C(=O)Nc3ccc(S(=O)(=O)N4CCOCC4)cc3)[nH]n2)c1	10µM*	13µM*	?	-76*	10µM*
Cc1ccn2cc(-c3cccc(S(=O)(=O)N4CCCC4)c3)nc2c1	i	-17%	-3%	-64*	11µM*
